# From PubChem BioAssay
# Active and inactive are the calls of the source. Unless noted, how the calls were made is not given here.
# Tests used:
# [1] = compounds binding Alexa647 anti-His antibody – biochemical, small-molecule microarray, 635 nm fluorescence, artefact control for SMM control protein annotation, primary screen (AID 1128); conditions: higher = more signal;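 further: score merges feature fluorescence with signal-to-noise for each printed compound spot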
# [2] = test system: Human papillomavirus type 1a E7 protein (residues 1-88); experiment: HPV1a E7 small-molecule binders, primary screen, biochemical, small-molecule microarray, residues 1-88, 635 nm (AID 1129); conditions: small-molecule microarray binding, fluorescence 635 nm; higher = more signal
# [3] = biological target: Focal adhesion kinase 1 (Homo sapiens) (UniProt Q05397); experiment: PTK2 protein binding on printed compound slides – biochemical, small-molecule microarray, 635/667 nm fluorescence, BSA, DTT, primary screen (AID 1130); conditions: 635 nm fluorescence, higher = more signal;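 further: composite of spot emission at 667 nm and signal to noise over triplicate slides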
# Chain of Focal adhesion kinase 1 (Homo sapiens) (Q05397 whole entry, looked up): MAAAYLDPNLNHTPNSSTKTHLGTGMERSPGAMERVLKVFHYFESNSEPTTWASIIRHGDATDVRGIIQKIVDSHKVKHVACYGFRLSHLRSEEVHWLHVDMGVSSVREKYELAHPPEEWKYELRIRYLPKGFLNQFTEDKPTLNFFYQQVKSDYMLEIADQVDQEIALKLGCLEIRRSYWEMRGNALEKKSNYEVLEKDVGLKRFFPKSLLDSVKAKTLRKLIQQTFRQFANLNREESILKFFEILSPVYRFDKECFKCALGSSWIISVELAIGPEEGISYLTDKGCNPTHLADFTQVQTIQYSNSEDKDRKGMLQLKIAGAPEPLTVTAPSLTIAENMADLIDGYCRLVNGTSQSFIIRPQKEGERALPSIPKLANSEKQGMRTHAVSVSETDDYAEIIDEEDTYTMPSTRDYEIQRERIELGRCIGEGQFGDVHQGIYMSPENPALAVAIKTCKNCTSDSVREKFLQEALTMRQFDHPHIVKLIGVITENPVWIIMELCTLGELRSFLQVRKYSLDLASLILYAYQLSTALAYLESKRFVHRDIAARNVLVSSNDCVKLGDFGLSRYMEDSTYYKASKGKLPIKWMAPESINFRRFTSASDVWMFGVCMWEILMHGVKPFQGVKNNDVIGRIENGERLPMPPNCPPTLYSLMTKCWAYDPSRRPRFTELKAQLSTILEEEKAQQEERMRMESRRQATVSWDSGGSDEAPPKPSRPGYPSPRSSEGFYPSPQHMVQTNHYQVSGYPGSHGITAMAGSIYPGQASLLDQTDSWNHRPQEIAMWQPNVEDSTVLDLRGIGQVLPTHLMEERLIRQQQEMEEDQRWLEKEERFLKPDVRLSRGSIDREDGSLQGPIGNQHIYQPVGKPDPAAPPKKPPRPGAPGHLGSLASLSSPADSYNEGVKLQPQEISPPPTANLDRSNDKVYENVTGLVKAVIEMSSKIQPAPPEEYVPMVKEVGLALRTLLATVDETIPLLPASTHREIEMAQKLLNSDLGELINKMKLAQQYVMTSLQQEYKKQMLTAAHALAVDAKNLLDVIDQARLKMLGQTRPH
# [4] = test system: Fibrinogen (Alexa647-labelled); experiment: Alexa647-fibrinogen binding to printed small molecules – biochemical, small-molecule microarray, 635/667 nm fluorescence, artefact control for SMM control-protein annotation, profiling panel (AID 1131); conditions: fibrinogen-A647 binding fluorescence, higher = more signal;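 further: z-score merges 667 nm fluorescence with per-spot signal-to-noise over triplicate slides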
# [5] = biological target: Follistatin (Homo sapiens) (UniProt P19883); experiment: FST protein binding to printed compounds – biochemical, small-molecule microarray, 635/667 nm fluorescence, primary screen (AID 1132); conditions: 635 nm fluorescence, higher = more signal
# Chain of Follistatin (Homo sapiens) (P19883 whole entry, looked up): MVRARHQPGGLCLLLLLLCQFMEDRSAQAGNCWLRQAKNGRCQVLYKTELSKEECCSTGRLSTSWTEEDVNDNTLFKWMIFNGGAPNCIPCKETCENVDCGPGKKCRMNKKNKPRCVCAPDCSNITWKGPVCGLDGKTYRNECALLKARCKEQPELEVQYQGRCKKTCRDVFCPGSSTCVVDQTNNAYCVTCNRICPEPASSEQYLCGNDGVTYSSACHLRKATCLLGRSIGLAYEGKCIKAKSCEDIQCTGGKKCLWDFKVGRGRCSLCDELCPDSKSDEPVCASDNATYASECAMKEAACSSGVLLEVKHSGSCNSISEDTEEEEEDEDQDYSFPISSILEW
# [6] = biological target: Fibroblast growth factor 2 (Homo sapiens) (UniProt P09038); experiment: basic fibroblast growth factor binding to printed compounds – biochemical, small-molecule microarray, 635/667 nm fluorescence, primary screen (AID 1133); conditions: FGF2, fluorescence 635/667, higher = more signal
# Chain of Fibroblast growth factor 2 (Homo sapiens) (P09038 whole entry, looked up): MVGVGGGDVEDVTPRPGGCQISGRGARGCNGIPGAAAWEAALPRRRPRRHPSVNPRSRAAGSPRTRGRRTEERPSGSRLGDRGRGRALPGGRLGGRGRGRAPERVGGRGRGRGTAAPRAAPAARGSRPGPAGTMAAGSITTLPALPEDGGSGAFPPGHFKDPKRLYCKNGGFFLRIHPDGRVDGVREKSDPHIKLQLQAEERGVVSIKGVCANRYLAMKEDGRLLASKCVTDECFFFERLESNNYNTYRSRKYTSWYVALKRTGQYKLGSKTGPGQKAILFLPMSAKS
# [7] = JC-1 mitochondrial potential readout, lung cancer cells – cell-based, A549, JC-1 fluorescence, basal, 24 h, 100 nL, profiling panel (AID 1138); conditions: higher = more signal;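 further: A549 lung adenocarcinoma cells under basal conditions with no added stimulus; test concentration not given here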
# [8] = test system: Lefty1; experiment: Lefty1 protein binding to printed compounds – biochemical, small-molecule microarray, 635/667 nm fluorescence, primary screen (AID 1139); conditions: fluorescence 635/667, higher = more signal
# [9] = test system: wheat germ agglutinin (Triticum aestivum), Alexa647-labelled; experiment: Alexa647-WGA lectin binding to printed small molecules – biochemical, small-molecule microarray, 635/667 nm fluorescence, artefact control for SMM control-protein annotation, profiling panel (AID 1140); conditions: WGA-A647 binding, 635 nm fluorescence, higher = more signal;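 further: score merges 667 nm feature emission with signal to noise over triplicate slides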
# [10] = biological target: Luciferin 4-monooxygenase (Photinus pyralis) (UniProt P08659); experiment: inhibition of purified Photinus pyralis luciferase – biochemical, luminescence, purified enzyme, 2006 set, primary screen (AID 1141); conditions: purified firefly luciferase, SteadyGlo luminescence, 30 min; higher = more signal, called active from +8 up or from −8 down;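 further: cell-free assay with purified firefly luciferase at 100 ng per well in PBS; test concentration not given here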
# Chain of Luciferin 4-monooxygenase (Photinus pyralis) (P08659 whole entry, looked up): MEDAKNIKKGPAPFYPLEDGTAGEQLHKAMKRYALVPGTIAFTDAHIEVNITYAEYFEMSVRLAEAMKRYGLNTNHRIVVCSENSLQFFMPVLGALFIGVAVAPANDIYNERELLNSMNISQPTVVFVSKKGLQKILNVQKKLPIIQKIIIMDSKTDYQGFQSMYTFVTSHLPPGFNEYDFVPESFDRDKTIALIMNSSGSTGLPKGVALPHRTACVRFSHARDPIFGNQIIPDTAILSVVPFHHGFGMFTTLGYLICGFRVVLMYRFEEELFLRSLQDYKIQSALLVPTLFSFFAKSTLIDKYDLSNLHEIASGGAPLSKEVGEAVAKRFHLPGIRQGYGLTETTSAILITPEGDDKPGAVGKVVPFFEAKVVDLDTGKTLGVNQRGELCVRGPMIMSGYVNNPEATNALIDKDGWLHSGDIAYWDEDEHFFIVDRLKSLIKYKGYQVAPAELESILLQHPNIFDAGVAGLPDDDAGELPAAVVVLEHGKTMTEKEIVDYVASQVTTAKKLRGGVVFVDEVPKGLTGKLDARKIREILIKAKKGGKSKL
# [11] = test system: Wnt5a (protein binding on small-molecule microarray); experiment: small molecules binding Wnt5a protein – biophysical, small-molecule microarray, 635/667 nm fluorescence, primary screen (AID 1142); conditions: 635 nm fluorescence, higher = more signal;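 further: fluorescence read at 667 nm with signal to noise per printed feature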
# [12] = ATP-based viability of Huh7 replicon cells – cell-based, CellTiter-Glo luminescence, basal, 48 h, cytotoxicity control for HCV replication inhibitor project, primary screen (AID 1143); conditions: higher = more signal, called active from +8 up or from −8 down;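 further: Huh7 hepatoma cells carrying a hepatitis C replication reporter with no stimulus; test concentration not given here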
# [13] = Pseudomonas biofilm growth suppression – PAO1 strain, BacTiter-Glo luminescence, LB-PBS, primary screen (AID 1144); conditions: P. aeruginosa PAO1 biofilm, 12 h, higher = more signal
# [14] = basal CRE-LacZ reporter activity in PC12 – cell-based, unstimulated, primary screen (AID 1145); conditions: no forskolin, luminescence, 4.5 h, higher = more signal, called active from +8 up or from −8 down
# [15] = forskolin-driven CRE-LacZ activity in PC12 – cell-based, CRE-LacZ reporter, forskolin-stimulated, primary screen (AID 1146); conditions: luminescence, 4.5 h, higher = more signal, called active from +8 up or from −8 down;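 further: PC12 cells with 6xCRE LacZ reporter stimulated by forskolin 10 µM; beta-galactosidase reporter signal reflecting CREB driven transcription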
# [16] = biological target: Streptavidin (Streptomyces avidinii) (UniProt P22629); experiment: compounds binding control protein streptavidin – biophysical, small-molecule microarray, 635/667 nm fluorescence, artefact control for SMM compound annotation, primary screen (AID 1147); conditions: higher = more signal;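 further: signal reflects streptavidin binding to arrayed compounds as a control protein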
# Chain of Streptavidin (Streptomyces avidinii) (P22629 whole entry, looked up): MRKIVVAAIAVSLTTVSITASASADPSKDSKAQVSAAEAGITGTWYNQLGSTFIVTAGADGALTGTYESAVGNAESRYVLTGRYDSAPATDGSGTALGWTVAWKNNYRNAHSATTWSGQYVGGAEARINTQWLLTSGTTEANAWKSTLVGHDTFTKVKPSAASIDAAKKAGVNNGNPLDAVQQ
# [17] = probe aInhba binding on compound microarray – biochemical, small-molecule microarray, 635/667 nm fluorescence, primary screen (AID 1148); conditions: higher = more signal;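 further: score merges 667nm spot fluorescence with signal-to-noise for antibody binding to printed compounds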
# [18] = biological target: Torsin-1A (Homo sapiens) (UniProt O14656); experiment: TOR1A wild-type binding on microarray – cell lysate, small-molecule microarray, lysate, 635/667 nm, primary screen (AID 1149); conditions: COS7 hTOR1A-WT lysate, 635 nm fluorescence, higher = more signal
# Chain of Torsin-1A (Homo sapiens) (O14656 whole entry, looked up): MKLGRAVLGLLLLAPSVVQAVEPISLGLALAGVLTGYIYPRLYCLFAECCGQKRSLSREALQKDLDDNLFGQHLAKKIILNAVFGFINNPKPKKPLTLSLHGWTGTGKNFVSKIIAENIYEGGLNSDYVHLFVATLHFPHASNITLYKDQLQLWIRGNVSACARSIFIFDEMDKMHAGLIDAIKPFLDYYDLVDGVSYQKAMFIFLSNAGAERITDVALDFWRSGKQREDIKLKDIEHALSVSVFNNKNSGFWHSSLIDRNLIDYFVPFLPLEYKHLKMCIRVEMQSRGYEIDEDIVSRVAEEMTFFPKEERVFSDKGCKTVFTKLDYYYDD
# [19] = biological target: Torsin-1A (Homo sapiens) (UniProt O14656); experiment: torsin A mutant lysate binding on microarrays – cell lysate, small-molecule microarray, COS7 lysate, 635/667 nm fluorescence, primary screen (AID 1150); conditions: COS7 hTOR1A mutant lysate, 635 nm fluorescence, higher = more signal;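 further: score pools 667 nm emission and signal to noise measuring lysate protein binding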
# [20] = test system: Sonic hedgehog protein (Shh); experiment: Sonic hedgehog microarray binding compounds – biochemical, small-molecule microarray, 635/667 nm fluorescence, primary screen (AID 1151); conditions: 635 nm fluorescence, higher = more signal;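 further: Shh protein binding to compounds spotted on small-molecule microarray slides; score combines spot fluorescence intensity with signal-to-noise across triplicate slides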
SMILES,composite z-score [1],composite z-score [2],composite z-score [3],composite z-score [4],composite z-score [5],composite z-score [6],z-score [7],composite z-score [8],composite z-score [9],z-score [10],composite z-score [11],z-score [12],z-score [13],z-score [14],z-score [15],composite z-score [16],composite z-score [17],composite z-score [18],composite z-score [19],composite z-score [20]
CO[C@@H]1COC(=O)CC=C[C@@H](C)[C@H](OC)COC(=O)[C@H](COCc2ccccc2)NC(=O)CC=C[C@H]1C,-1.36,-2.53,-0.843,-1.21,1.43,0.513,-0.169,1.12,-1.13,0.518 (inactive),-0.0092,-0.069 (inactive),0.204 (inactive),0.0664 (inactive),-0.707 (inactive),-1.15,-0.253,1.35,0.263,1.5
CC(C)CON=C1C[C@@H](O)[C@@H](O)[C@@H]2[C@@H]3C(=O)N(C[C@@H]4CCCO4)C(=O)[C@@H]3CC[C@H]12,0.361,0.625,0.0201,0.286,0.268,0.911,-0.786,0.541,0.0098,1.01 (inactive),-0.0313,-1.36 (inactive),1.34 (inactive),-1.02 (inactive),-0.296 (inactive),-0.23,-0.128,0.0672,1.49,0.819
C[C@@H]1CC[C@H]2C(=O)O[C@H](COc3ccc(C(C)(C)C)cc3)CN2[C@H]1c1ccc(Br)cc1,2.99,-0.701,-0.0482,0.54,-0.123,0.0203,1.87,0.0924,0.148,-1.36 (inactive),-0.131,-0.443 (inactive),-0.301 (inactive),0.262 (inactive),0.203 (inactive),0.102,-0.17,-0.175,-0.142,0.348
C=CCOC(=O)[C@H]1[C@@H]2C(=O)O[C@@H](c3ccccc3)[C@@H](c3ccccc3)N2[C@@H](c2ccc(OCCOC(=O)[C@H]3C[C@H]4C(=O)N[C@@H](Cc5ccccc5)C(=O)N4[C@H]3c3ccc(O)cc3)cc2)[C@]12C(=O)Nc1ccccc12,2.22,1.13,1.23,0.51,1.46,1.67,-1.58,1.46,0.654,-2.01 (inactive),0.354,-0.155 (inactive),-0.0202 (inactive),0.285 (inactive),-0.231 (inactive),-0.261,-0.171,0.419,0.278,1.92
CC(C)=NOCc1cccc(-c2cc(-c3ccccc3)no2)c1,0.545,0.974,0.882,0.464,0.973,0.727,0.732,0.92,0.848,-0.158 (inactive),0.118,0.525 (inactive),-0.14 (inactive),-0.437 (inactive),0.345 (inactive),0.468,0.106,0.533,0.247,0.826
COc1ccc(-c2nc3c(c4c2C[C@H](C)OC4)CN(CCC(C)C)CC3)cc1,0.998,1.14,0.233,0.809,0.653,0.491,2.72,0.67,0.642,-0.793 (inactive),-0.0798,-0.333 (inactive),-1.22 (inactive),7.06 (inactive),-1.11 (inactive),0.141,-0.0791,-0.253,0.0824,1.32
C=C(/C(=C/C[C@H](OC(C)=O)c1ccc(OCCO)cc1)c1cnc2ccccc2c1)C(C)C,0.888,1.19,-0.0763,0.921,1.45,1.31,0.414,1.48,0.585,-0.477 (inactive),0.826,-2.51 (inactive),-1.37 (inactive),2.06 (inactive),-0.586 (inactive),0.868,-0.108,0.55,1,2.21
O=C1O[C@@H](c2ccccc2)[C@@H](c2ccccc2)N2[C@@H](c3ccc(OCCO)cc3)[C@]3(C(=O)Nc4ccccc43)[C@@H](C(=O)N3CCN(c4ncccn4)CC3)[C@H]12,1.08,1.18,0.687,0.489,1.28,1.17,-0.473,1.19,0.929,-1.4 (inactive),0.22,-0.704 (inactive),0.349 (inactive),0.865 (inactive),3.05 (inactive),0.557,0.175,0.403,0.94,1.14
COc1ccc([Si](C)(C)[C@H]2[C@H](CCO)O[C@@]3(C(=O)N(Cc4cccc(NC(=O)[C@H](C)O)c4)c4ccccc43)[C@@H]2C)cc1,1.75,1.15,0.598,0.83,1.11,0.684,-0.598,1.23,0.23,-0.208 (inactive),0.209,-7.96 (inactive),-1.52 (inactive),3.1 (inactive),-0.878 (inactive),0.394,-0.0468,0.715,0.916,1.98
